Screen size: about 2,300 compounds; about 330 (14%) showed activity.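 Rule for the calls: active = median modified Z-score above 1.96; inactive = 1.96 or below.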 Only a sample is shown.
Test system: HepG2 Srxn1-GFP reporter cells (+30 nM CDDO-Me)
Experiment: Srxn1-GFP intensity median modified Z-score relative to plate median; higher = stronger NRF2 / oxidative stress reporter activation, active = hit call of the paper
Conditions: 10 µM; exposure time: 24h
In short: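 HepG2 Srxn1-GFP BAC reporter cells were seeded at 20,000 per well in 96-well plates and co-exposed for 24 h to compound at 10 μM and an NRF2 activator at 30 nM, with DMSO at ≤0.1%, in three replicate plates. Cells were fixed with formaldehyde, stained with Hoechst and imaged by confocal microscopy, and cytoplasmic GFP was measured per cell, with images holding under 100 cells discarded. The reported value is the median over replicates of each plate's modified Z-score of GFP intensity. For this score, scaling used 1.4826 × median absolute deviation.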

Srxn1-GFP intensity median modified Z-score, active:
COc1cc(OC)c2c(OC)c(-c3ccc4c(c3)OCO4)c(=O)oc2c1 [euspeclibcmpd2227] 2.22
CC(C)/N=c1\cc2n(-c3ccc(Cl)cc3)c3ccccc3[nH]c-2cc1=Nc1ccc(Cl)cc1 [euspeclibcmpd891] 7.89
N#C/C(=C\c1ccc(SC(F)(F)F)cc1)c1nnc2n1CCCCC2 2.21
NC(=O)N/N=C/c1ccc([N+](=O)[O-])o1 [euspeclibcmpd210] 10.3
Cc1cc(O)c2c(c1)C(=O)c1cccc(O)c1C2=O [euspeclibcmpd1712] 4.5
CC(C)CC1NC(=O)C(CCCN)NC(=O)C(C(C)C)NC(=O)C(Cc2ccc(O)cc2)NC(CCC(=O)O)C(=O)NC(CC(N)=O)C(=O)C(Cc2ccccc2)NC(=O)C(Cc2ccccc2)NC(=O)C2CCCN2C(=O)C(Cc2ccccc2)NC1=O (stereo not given) [euspeclibcmpd1841] 2.86
CCC(C)n1ncn(-c2ccc(N3CCN(c4ccc(OC[C@H]5CO[C@](Cn6cncn6)(c6ccc(Cl)cc6Cl)O5)cc4)CC3)cc2)c1=O (stereo not given in full) [euspeclibcmpd951] 2.71
CC1(C)C(=O)C=C[C@@]2(C)C1CC(=O)[C@]1(C)C2CC[C@@]2(C)[C@H](c3ccoc3)OC(=O)C3O[C@]321 (stereo not given in full) [euspeclibcmpd1588] 13
Clc1ccc(COC(Cn2ccnc2)c2ccc(Cl)cc2Cl)cc1 (stereo not given) [euspeclibcmpd413] 15.1

Srxn1-GFP intensity median modified Z-score, inactive:
CC(=O)OCC(=O)C1CCC2C3CC=C4CC(=O)CC[C@]4(C)C3CC[C@]12C (stereo not given in full) [euspeclibcmpd6] -0.444
COC(=O)C[C@H]1C(C)(C)C(=O)C2CC3=C4CC(=O)O[C@@H](c5ccoc5)[C@]4(C)CCC3[C@@]1(C)C2=O (stereo partly drawn) [euspeclibcmpd2085] -0.00623
CC(C)(ON=C(C(=O)NC1C(=O)N2C(C(=O)O)=C(C[n+]3ccccc3)CSC12)c1csc(=N)[nH]1)C(=O)O (stereo not given) [euspeclibcmpd603] -0.205
COC(=O)N=c1[nH]c2ccc([S+]([O-])c3ccccc3)cc2[nH]1 (stereo not drawn) [euspeclibcmpd738] -0.824
O=C(Nc1ccccc1)OCC(CN1CCCCC1)OC(=O)Nc1ccccc1 (stereo not given) [euspeclibcmpd499] -0.575
COCCn1c(SCC(=O)N(C)Cc2ccc(Cl)s2)nc2cc(Cl)ccc21 0.575
CC1=C(C(=O)O)N2C(=O)C(=NC(=O)C(N)C3CC=CCC3)C2SC1 (stereo not drawn) [euspeclibcmpd49] -0.299
COc1ccc(-c2coc3cc(O)cc(O)c3c2=O)cc1 [euspeclibcmpd1972] -0.252
CCC(=O)c1c(O)cc(O)cc1O [euspeclibcmpd1034] 0.366
C[C@H](CC(=O)C1OC1(C)C)[C@@H]1C(=O)C[C@@]2(C)C3=CCC4C(C)(C)[C@@H](O[C@@H]5OC[C@@H](O)[C@H](O)[C@H]5O)CC[C@@]45C[C@@]35[C@@H](O)C[C@]12C (stereo not given in full) [euspeclibcmpd2331] 0.374
CO[C@@]1(NC(O)=c2sc(=C(C(N)=O)C(=O)O)s2)C(=O)N2C(C(=O)O)=C(CSc3nnnn3C)CSC21 (stereo not given in full) [euspeclibcmpd474] -0.0789
Oc1ccc2c(c1)OCC1(O)Cc3cc(O)c(O)cc3C21 (stereo not given) [euspeclibcmpd1416] 1.37
CN(C)c1ccc(O)c2c1C[C@H]1C[C@H]3C(N(C)C)C(=O)C(C(N)=O)C(=O)[C@@]3(O)C(=O)C1C2=O (stereo not given in full) [euspeclibcmpd201] -0.262
CC[C@@H](CO)NCCN[C@@H](CC)CO [euspeclibcmpd120] -0.816
CCN1CCN(C(=O)NC(C(=O)NC2C(=O)N3C2SC(C)(C)[C@@H]3C(=O)O)c2ccccc2)C(=O)C1=O (stereo partly drawn) [euspeclibcmpd2069] 0
CCN(CC)CCOCCOC(=O)C1(c2ccccc2)CCCC1 [euspeclibcmpd389] -0.0174
COc1cc(O)c(C(=O)c2ccccc2)cc1O [euspeclibcmpd1987] -0.376
O=C(O)c1ccccc1OP(=O)(O)O [euspeclibcmpd1073] -0.579
CC(C)(O)[C@@H]1CC[C@](C)([C@H]2[C@@H](O)C[C@@]3(C)C4C[C@H](O[C@@H]5O[C@H](CO)[C@@H](O)[C@H](O)[C@H]5O)C5C(C)(C)[C@@H](O[C@@H]6OC[C@@H](O)[C@H](O)[C@H]6O)CC[C@@]56C[C@@]46CC[C@]23C)O1 (stereo not given in full) [euspeclibcmpd1691] -0.304
CN(N=O)C(=O)N[C@@H]1[C@@H](O)[C@H](O)[C@@H](CO)O[C@@H]1O [euspeclibcmpd271] 0.0066
CCN(CCO)CCCC(C)N=c1cc[nH]c2cc(Cl)ccc12 (stereo not given) [euspeclibcmpd728] 0.226
N=c1[nH]ccs1 [euspeclibcmpd1106] 0.0281
CCN(CC)CCOC(=O)c1ccc(N)cc1 [euspeclibcmpd248] -0.882
C=C1C[C@]23C[C@@]1(O)CC[C@H]2[C@@]12C=C[C@H](O)[C@@](C)(C(=O)O1)[C@H]2C3C(=O)O (stereo not given in full) [euspeclibcmpd1408] 0.616
COC1C(O)C(O)C(O)[C@@H](O)C1O (stereo not given in full) [euspeclibcmpd1333] -0.525
CCN(CC)CCNC(=O)c1cc(Br)c(N)cc1OC [euspeclibcmpd1122] 0
CC(C)(C)c1ccc(C(=O)N/N=C/c2ccc([N+](=O)[O-])o2)cc1 1.17
C=C[C@@]1(C)CC(=O)[C@@]2(O)[C@](C)(O1)[C@@H](OC(C)=O)[C@@H](O)C1C(C)(C)CC[C@H](O)[C@@]12C (stereo not given in full) [euspeclibcmpd604] -1.15
Cc1cc(=O)n(-c2ccccc2)[nH]1 [euspeclibcmpd1143] -0.434
N=c1[nH]cnc(=Nc2ccc(Cl)cc2)[nH]1 [euspeclibcmpd2344] 0.164
O=c1cc(-c2ccccc2)oc2ccc(O)cc12 [euspeclibcmpd1505] 0.447
C/C1=C/CC(C)(C)/C=C/C/C(C)=C/CC1 [euspeclibcmpd1338] 0.112
NC(=O)CCC(N)C(=O)O (stereo not given) [euspeclibcmpd1404] -0.533
C=C(C)[C@@H]1CC[C@]2(C)CC[C@]3(C)[C@@H](CCC4[C@@]5(C)CC[C@H](OC(C)=O)C(C)(C)C5CC[C@]43C)C12 (stereo not given in full) [euspeclibcmpd1452] -0.35
CNC[C@@H](O)c1ccc(O)c(O)c1 [euspeclibcmpd110] -0.782
COC(=O)C[C@H]1C(C)(C)[C@@H](O)C2CC3=C4C=C(OC)O[C@@H](c5ccoc5)[C@]4(C)CCC3[C@@]1(C)C2=O (stereo not given in full) [euspeclibcmpd1395] 1.94
CCN1CCN(C(=O)NC(C(=O)NC2C(=O)N3C(C(=O)O)=C(CSc4nnnn4C)CSC23)c2ccc(O)cc2)C(=O)C1=O (stereo not given) [euspeclibcmpd431] -0.443
CC1C(=NC(=O)C(NOC(C)(C)C(=O)O)c2csc(=N)[nH]2)C(=O)N1S(=O)(=O)O (stereo not given) [euspeclibcmpd708] -0.0945
COC(=O)C[C@H]1C(C)(C)[C@@H](OC(C)=O)C2CC3C4CC(=O)O[C@@H](c5ccoc5)[C@]4(C)CCC3[C@@]1(C)C2=O (stereo not given in full) [euspeclibcmpd1596] 1.31
COc1ccc(C(=O)O)c(O)c1OC [euspeclibcmpd1494] -0.416
CC[C@@H]1OC(=O)C[C@@H](O)[C@H](C)[C@@H](O[C@@H]2O[C@H](C)[C@@H](O)[C@H](N(C)C)[C@H]2O)[C@@H](CCN2C[C@H](C)C[C@H](C)C2)CC(C)C(=O)/C=C/C(C)=C\C1CO[C@@H]1O[C@H](C)[C@@H](O)[C@@H](OC)[C@H]1OC (stereo not given in full) [euspeclibcmpd704] 0.22
CCC(=O)OCC(=O)[C@@]1(OC(=O)CC)[C@@H](C)CC2C3CC=C4CC(=O)C=C[C@]4(C)C3(F)[C@@H](O)C[C@@]21C (stereo not given in full) [euspeclibcmpd541] -0.359
COc1ccc2c(c1)OCC(Cc1ccc(O)c(OC)c1)C2=O (stereo not given) [euspeclibcmpd1837] 0.677
CC[C@H](CCC(C)[C@H]1CCC2C3CCC4C[C@@H](O)CC[C@]4(C)C3CC[C@@]21C)C(C)C (stereo not given in full) [euspeclibcmpd1543] -0.389
CNC(=O)CN1CCC(NC(=O)NCc2ccc(C)n2C)CC1 0.3
CCO[C@@]1(C)C[C@H]1NC(=O)N[C@@H]1C[C@@H]1C(F)F 0.985
CNCCCN1c2ccccc2CCc2ccccc21 [euspeclibcmpd86] 1.22
CCN(CC)CCOC(=O)C(c1ccccc1)C1CCCCC1 (stereo not given) [euspeclibcmpd1055] 0.0961
N=c1[nH]c(F)nc2c1ncn2[C@@H]1O[C@H](COP(=O)(O)O)[C@@H](O)[C@@H]1O [euspeclibcmpd850] 0.307
CC(=O)OCC(=O)[C@@]12N=C(C)O[C@@H]1CC1C3CC=C4CC(=O)C=C[C@]4(C)C3[C@@H](O)C[C@@]12C (stereo not given in full) [euspeclibcmpd781] -0.377
Nc1ccc(S(=O)(=O)Nc2ccc([N+](=O)[O-])cc2)cc1 1.07
